Source: PubChem BioAssay
Most compounds without a hit are left out; they make up all but 6.2% or so of the library.
Lassa entry inh: qHTS for Inhibitors of binding or entry into cells for Lassa Virus; Lassa virus pseudotype entry inhibition, cell reporter; 1.2% of 300,000 active; Potency, µM (titrated, usually from 37.9 µM), for inactives: at the highest dose activity change, negative = inhibition, most hits filed as inhibitors; calls by dose curve; tested in HEK293 cells; further: potency means the concentration at half of the fitted maximal effect; nearly all actives have a fitted effect of over 50% in size
FMDV antiviral: High Throughput Screening for Foot and Mouth Disease Virus Antivirals; FMDV antiviral cell-based qHTS; Potency, µM (doses to about 57.9 µM), for inactives: at the top dose activity change, negative = inhibition, usual class: inhibitors; 1.2% of 410,000 active; AID 1159524, 2015; calls by dose curve; tested in HEK293T cells; further: read-out not given here; potency means the concentration at half of the fitted maximal effect; nearly all actives have a fitted effect of over 45% in size
Marburg entry inh: qHTS for inhibitors of binding or entry into cells for Marburg Virus; Marburg virus pseudotyped entry inhibition, cell reporter; Potency, µM (top dose mostly 37.8 µM), for the others: top-dose activity change, negative = inhibition, hits mostly inhibitors; 1.8% of 300,000 active; calls by dose curve; tested in HEK293 cells; further: potency means the concentration at half of the fitted maximal effect
HCMV antiviral: qHTS Assay for inhibitors of the human cytomegalovirus (HCMV); HFF cells, HCMV-luciferase reporter, 72 h; active compounds read low; 4.5% of 410,000 active; activity change, negative = inhibition, % at 57.5 µM; in the data active means activity change below about -60%; inconclusive means no clear call, values can overlap the other calls; inactive means above about -39%
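Steps: HFFs plated, 16 h 37C; compounds added; HCMV-luciferase added to MOI 1 PFU/cell; 72 h 37C; OneGlo reagent, 5 min room temperature; luminescence read, normalized to controls.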
An asterisk follows results filed as active; u = inconclusive; x = no result shown; [ ] = remark or other dose. On the % scale 0 is the no-effect control and ±100 the full control effect.

SMILES	Lassa entry inh	FMDV antiviral	Marburg entry inh	HCMV antiviral
CCc1c(C)sc(NC(=O)c2cc(-c3ccc(OC)c(OC)c3)on2)c1C#N	16.4%[46.1 µM]	0.0%	-13.3%[46.1 µM]	10.0
CC(=O)c1ccc(NC(=O)c2ccc3c(c2)N(Cc2cccc(Cl)c2)C(=O)c2ccccc2S3=O)cc1 (stereo not given)	-2.9%[46.1 µM]	-13.3%	x	-33.1
Cc1cccc(-c2nc(CSCC(=O)N3CCN(c4cccc(C)c4C)CC3)c(C)o2)c1	7.1%[46.1 µM]	u	x	-64.9*
Cc1ccc(Nc2cc(C)nc3nc(Cc4ccc(Cl)cc4)nn23)cc1	-16.0%[46.1 µM]	0.0%	-4.3%[46.1 µM]	-17.7
O=C(N[C@H]1CCC(=O)N(CCSc2ccc(Br)cc2)CC1)OCc1ccccc1	x	31.6µM*	x	-10.2
CCN(CC)CCCNc1nc2ccccc2c2nc(-c3ccncc3)nn12	u	-19.8%	7.94µM*	u
CC(=O)N1c2ccc(S(=O)(=O)N3CCCC(C(=O)Nc4cc(C)cc(C)c4)C3)cc2CC1C (stereo not given)	x	-18.0%	x	8.1
N/C(=N\OC(=O)c1ccccc1Cl)c1ccncc1	-24.2%	40.2%	u	-99.5*
Cc1cc(C(=O)NNC(=O)c2ccc(C(F)(F)F)cc2)no1	u	20.9%	18.0%[46.1 µM]	7.2
Cc1ccc(C(=O)NCCc2nnc3n2CCN(Cc2ccc4ccccc4c2)CC3)c(C)c1	x	-12.2%	x	x
COc1cccc(-c2cnc(C(O)c3ccc(F)c(C)c3)[nH]2)c1 (stereo not given)	x	51.9%	x	-5.6
Cc1ccc(NC(=O)C2CCN(S(=O)(=O)c3ccc(N4CCCC4=O)cc3)CC2)cc1Cl	u	-28.2%	u	-85.6*
CCc1nc2sc3c(N4CCCCC4)ncnc3c2c2c1CCCC2	15.9%[46.1 µM]	-2.9%	11.5%[46.1 µM]	9.0
Cc1ccc(/C=N/NC(=O)c2n[nH]c3c2CCCC3)cc1	u	50.2%	u	-74.8*
COC(=O)c1c(NC(=O)CCCOc2ccc(C)cc2)sc2c1C(C(=O)OC)CC2 (stereo not given)	-6.7%[46.1 µM]	u	x	10.8
Cn1nnnc1Sc1ncnc2scc(-c3ccc(-c4ccccc4)cc3)c12	x	u	x	-97.2*
CC(C)COc1ccc(C/C(N)=N/n2cnnc2)cc1	u	-17.3%	1µM*	-94.3*
COc1ccc(C(=O)N/N=C/c2ccc(OC)c(COc3ccc(F)cc3)c2)cc1	-29.4%	-12.2%	u	50.8
CCOC(=O)C1(CCOc2ccccc2)CCN(Cc2cccc(F)c2)CC1	x	u	x	-91.4*
Cc1ccc(-c2[nH]ncc2/C=N/n2c(COc3ccccc3)nc3ccccc3c2=O)cc1	u	-23.4%	u	-77.9*
Cc1ccc(C(=O)Nc2cccc(C(=O)OCc3cc(=O)n4nc(C5CC5)sc4n3)c2)cc1	5.4%[46.1 µM]	35.5%	x	68.1
O=C1CCC(C(=O)OCC(=O)Nc2ccc(Cl)cc2C(F)(F)F)=NN1	x	-23.8%	x	-19.4
Cc1cccc(NC(=O)Cn2c(=O)n(CCc3ccccc3)c(=O)c3ccccc32)c1	-7.3%[46.1 µM]	-14.2%	16.8%[46.1 µM]	-0.6
CC1CCCC(C)N1C(=O)Cn1c(SCC(=O)NCc2ccc3c(c2)OCO3)nc2ccccc21 (stereo not given)	-2.0%	-13.4%	-4.0%	-68.3*
Cc1nnnn1/C(=C\c1ccccc1)C(=O)OCC(=O)NC1CCCCC1	u	8.91µM*	11.2µM*	7.6
SMILES	Lassa entry inh	FMDV antiviral	Marburg entry inh	HCMV antiviral
O=C(N/N=C/c1cccs1)c1cccc(S(=O)(=O)Nc2ccc(Cl)cc2)c1	-5.6%	25.4%	22.2%[46.1 µM]	-64.7*
COc1cccc(C(=O)Nc2nc(-c3ccc(S(=O)(=O)N4CCOCC4)cc3)cs2)c1	11.2µM*	u	u	-87.5*
COc1ccc(C(=O)C[n+]2ccc(N(C)C)cc2)cc1	u	-26.4%	1.9%[46.1 µM]	-68.1*
CCC(C)(C)n1nnnc1C(c1cc2cc3c(cc2[nH]c1=O)OCO3)N1CCCCC1 (stereo not given)	5.7%	19.0%	12.4%	65.7
CCCOc1ccc(C(=O)Nc2ccc3oc(-c4ccc(N(C)C)cc4)nc3c2)cc1	-3.3%[46.1 µM]	1.8%	x	9.1
CCOc1ccc2oc(C(=O)OCC(=O)NCC3CCCO3)c(C)c2c1 (stereo not given)	11.2µM*	0.3%	5.2%	18.9
CCOC(=O)C1CSCCS(=O)(=O)N1Cc1ccc(C)cc1 (stereo not given)	x	x	x	22.8
O=C1/C(=C\c2ccco2)SC(=S)N1C1CCS(=O)(=O)C1 (stereo not given)	-5.9%	0.0%	u	-73.5*
Cc1cc(C)c[n+](C(C)C(=O)c2ccc(-c3ccccc3)cc2)c1 (stereo not given)	-21.1%	u	u	-99.4*
CCc1ccccc1OCC(=O)Nc1cccc(S(=O)(=O)NCc2ccco2)c1	x	-12.7%	x	-15.5
